# Experimental data as given in PubChem BioAssay AID686979 (National Center for Advancing Translational Sciences (NCATS), 2013).
# Where “and” joins values, the source holds several entries; their conditions need not be identical. Identical values can stand only once. The campaign covered roughly 420,000 compounds. About 50,000 (12%) were called active. A call without a number means that no potency is given here. Not shown: some 26% with an inconclusive outcome. Calls follow the shape of the dose curve; as a rule, active = well fitted inhibition curve with a large enough effect; inconclusive = small, poorly fitted or top-dose-only effect; inactive = flat fitted curve, though single readings scatter. For the sample, actives were picked, then their nearest neighbours and some compounds at random.
# Assay: qHTS for Inhibitors of human tyrosyl-DNA phosphodiesterase 1 (TDP1): qHTS in cells in presence of CPT; also: nearly all actives have a fitted effect of over 55% in size
# Conditions: chicken DT40 Tdp1-/-;hTDP1 cells + 20 nM CPT, ATP luminescence, 48 h; series mostly up to 46.2 µM
# In short: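 Cell growth measured by CellTiter-Glo luminescence after a minimum 48 h, 37 C compound exposure with 20 nM CPT in Tdp1-knockout DT40 cells stably expressing hTDP1, seeded 400/well; qHTS titration format.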
# Potency is read from the fitted curve at half-maximal effect.
SMILES,Potency,"activity change, negative = growth inhibition"
O=C(N/N=C/c1c(Cl)[nH]c2ccccc12)c1sc2ccccc2c1Cl,23.1 µM (active),
C[C@H](C(=O)CC(=O)OC(C)(C)C)[C@H](O)c1ccc(C(F)(F)F)cc1,inactive,
CCOC(=O)c1ccc(NC(=O)c2c(NCc3cccs3)sc3c2CCCC3)cc1,16.4 µM (active),
CN(C(=O)COc1ccccc1)c1nnc(-c2ccncc2)s1,inactive,
O=C(Nc1nc2ccc(F)cc2s1)c1nc(SCc2ccccc2F)ncc1Cl,inactive,
COc1ccccc1-c1ccc(C(=O)N(C)C(C)c2ccon2)c(N2CCN(c3ccccc3F)CC2)n1 (centres undefined),,15.9% [at 9.04 µM] (inactive)
COc1ccc(C(CNC(=O)COc2ccc([N+](=O)[O-])cc2)N2CCCCC2)cc1 (centres undefined),inactive,
Cc1ccc(NC(=O)c2oc(=O)c3ccccc3c2-c2ccccc2)c(C)c1,23.1 µM (active),
Cc1nn(CC(=O)NC2CCCCC2)c(=O)c2cccn12,inactive,
CCCCOc1ccc(NC(=O)c2cc3c(n(-c4ccc(Cl)cc4)c2=O)CCCC3=O)cc1,inactive,
O=C(CCCC(=O)N1CCN(c2cccc(Cl)c2)CC1)c1ccccc1,14.6 µM (active),
N[C@H]1CN(c2c(F)cc3c(=O)c(C(=O)O)cn(C4C[C@H]4F)c3c2Cl)CC12CC2 (some centres undefined),inactive,
Cc1oc2c(c1C(=O)Nc1ccc(F)c(F)c1)C1=NCCN1C=N2,inactive,
O=C(NCc1cccnc1)C12CC3CC(CC(C3)C1)C2,inactive,
CCc1ccc(C2C(C#N)=C(N)N(N(C)C)C3=C2C(=O)CCC3)s1 (centres undefined),inactive,
COC(=O)c1c(NC(=O)CN2CCN(S(=O)(=O)c3ccccc3[N+](=O)[O-])CC2)sc2c1CCC(C)C2 (centres undefined),inactive,
COC(=O)c1cn(-c2ccccc2)nc1-c1cccnc1,inactive,
O=C(NCc1nnnn1-c1ccc(Cl)cc1)c1ccc([N+](=O)[O-])o1,18.4 µM (active),
O=C(NNS(=O)(=O)c1ccc(Cl)cc1)C1CCN(Cc2ccccc2)CC1,inactive,
Cc1cc(N=Nc2ccc3ccccc3c2)ccc1O,inactive,
O=c1oc2cc(O)ccc2cc1-c1ccc(F)cc1,20.6 µM (active),
CCOc1ccc(/C=N\NC(=O)c2c(C)nc3cc(C)ccn23)cc1,inactive,
OC(CN=c1sc2ccccc2n1CC(O)COc1ccccc1)COc1ccccc1 (centres undefined),25.9 µM (active),
Cc1cccc(NC(=O)Cn2cc(C(=O)c3ccco3)c3ccccc32)c1,18.4 µM (active),
CC(=O)Oc1cccc(C(=O)Nc2ccccc2NC(=O)c2cccc(OC(C)=O)c2)c1,inactive,

SMILES,Potency,"activity change, negative = growth inhibition"
CC1CCCCN1S(=O)(=O)c1ccc(S(=O)(=O)N(CC(=O)Nc2ccccc2)Cc2cccs2)cc1 (centres undefined),25.9 µM (active),
COc1ccc(CCC(C)N2CCc3ccccc3C2)cc1 (centres undefined),inactive,
COc1cc(C(=O)NN(CCC#N)C2=NS(=O)(=O)c3ccccc32)cc(OC)c1OC,inactive,
Cc1cc(C)n(-c2cc(Oc3ccccc3)ncn2)n1,inactive,
O=C(OC1CCCCC1=O)c1cccc(S(=O)(=O)NCc2ccccc2)c1 (centres undefined),inactive,
CS(=O)(=O)N1CCN(c2cccc(Cl)n2)CC1,inactive,
COc1cccc(CNC(=O)[C@@H]2CCCN2C(=O)[C@@H]2CCCN2C(=O)c2ccccc2)c1,inactive,
Cc1ccc(NC(=O)CCC(=O)N/N=C/c2ccco2)c(C)c1,inactive,
O=c1nc(NO)ccn1C1CCCO1 (centres undefined),inactive,
N=C1C(c2nc3ccccc3[nH]2)=C(O)CN1NC(=O)c1c[nH]c2ccccc12,inactive,
Cc1c(Cl)cccc1NC(=O)NCc1ccc(C)n1C,inactive,
CC(=O)C[C@H](O)CC(=O)[C@@H]1OC(=O)[C@@H](C)C/C=C\Cc2ccccc21,inactive,
COC(=O)Nc1nc2ccc(Sc3ccccc3)cc2[nH]1,651 nM (active) and 360 nM (active) and 517 nM (active),
Cc1ccc(NC(=O)Cc2nnc(SCC(=O)Nc3nncs3)n2C)cc1,inactive,
CCOc1ccc(C2/C(=C(/O)c3ccc4c(c3)CC(C)O4)C(=O)C(=O)N2CCCn2ccnc2)cc1 (centres undefined),inactive,
COc1ccc(-n2ncc3c(SCC(=O)NNC(C)=O)ncnc32)cc1,inactive,
Cc1c(S(=O)(=O)N2CC(C)CC(C)C2)c(=O)n(C)c(=O)n1C (centres undefined),inactive,
Cn1c2ccccc2c(=O)c2c(=O)n(Cc3ccco3)c(COc3ccccc3)nc21,18.4 µM (active),
Cn1c(Cc2cccs2)nnc1SCC(=O)Nc1ccccc1,inactive,
O=C(COC(=O)c1ccc([N+](=O)[O-])cc1Cl)NC(=O)c1ccccc1,inactive,
Cc1cc(C)c2c(c1)cc(C)c1nnc(SCC(=O)Nc3cc(C)on3)n12,8.2 µM (active),
CCOC(=O)c1c(N)n(-c2cccc(C)c2C)c2nc3ccccc3nc12,inactive,
NC(=O)c1ccccc1N(Cc1ccccc1)S(=O)(=O)c1ccccc1,inactive,
CCN(CC)S(=O)(=O)c1ccc(N2CCOCC2)c(C(=O)O)c1,inactive,
O=C(NCc1cccc(Cl)c1)C1=CC=CN2CCS(=O)(=O)N=C12,inactive,

SMILES,Potency,"activity change, negative = growth inhibition"
Cc1ccc(N2C(=O)C(NC(=O)c3c(F)cccc3F)(C(F)(F)F)C3=C2CC(C)(C)CC3=O)cc1 (centres undefined),inactive,
CC(=O)Nc1ccc(NS(=O)(=O)c2ccc3c(c2)NC(=O)CC(=O)N3)cc1,inactive,
O=C(CN1CCCCC1)Nc1ccccc1C(=O)NC1CC1,inactive,
COc1ccccc1NS(=O)(=O)c1ccc(C)c(C(=O)NNC(=O)c2csc(N3CCOCC3)n2)c1,inactive,
CN1CCCN(C(=O)C2CCCCC2)CC1,inactive,
CC(C)n1cnc2c(NCc3ccccc3)cc(OCC3CCN(C)CC3)cc21,20.6 µM (active),
CC(C)Cc1ccc(-c2cc3nc(NCc4cccc(Cl)c4)ccn3n2)cc1,20.6 µM (active),
COC(=O)CC1Oc2ccccc2-n2cc(-c3ccccc3)nc21 (centres undefined),14.6 µM (active),
O=C(Cn1ncn2nc(-c3cccs3)cc2c1=O)NCc1cccc(Br)c1,inactive,
CC(=O)O[C@]1(C(C)=O)CC[C@H]2[C@@H]3C=C(C)C4=CC(=O)CC[C@]4(C)[C@H]3CC[C@@]21C,inactive,
Cc1nc2nc(C)c(CCC(=O)N3CCN(c4ccccc4)CC3)c(C)n2n1,inactive,
CC(=O)C1C(c2ccc(Cl)cc2)c2c(n[nH]c2C)CC1(C)O (centres undefined),inactive,
CCOC(=O)C1CCCN(C(=O)c2ccc(-n3ccc4ccccc43)s2)C1 (centres undefined),18.4 µM (active),
O=C(COC(=O)c1ccc(F)cc1)NCC1COc2ccccc2O1 (centres undefined),inactive,
CCc1ccc(C(=O)NC(=S)Nc2ccccc2N2CCOCC2)cc1,inactive,
CCOC(=O)CSc1nnc(NC(=O)c2cccc(S(=O)(=O)N3CCCCC3)c2)s1,inactive,
CN1CCN(Cc2c(C(=O)N3CCc4ccccc4C3)nc3ccc(Cl)cn23)CC1,inactive,
CC1(C)NC(=O)N(CC(=O)Nc2cc(C(F)(F)F)cc(C(F)(F)F)c2)C1=O,inactive,
COc1ccc(C(C#N)=C2C=CC(=NO)c3ccccc32)cc1,1.3 µM (active),
Cc1ccc(NC(=S)N(Cc2ccco2)C(C)c2cccs2)cc1 (centres undefined),inactive,
O=C(Cc1cccc2ccccc12)NCCC1=CCCCC1,inactive,
CC(C)C(=O)Nc1ccc2c3c(cccc13)CC2,inactive,
CCOc1ccccc1NC(=O)Cn1c(=O)n(Cc2ccccc2)c(=O)c2c(C)c(C(=O)N(C)C)sc21,inactive,
CC1(OC(=O)CCc2ccccc2)C(=O)C=C2C=C(c3ccc(C#N)cc3)N(CCc3ccccn3)C=C2C1=O (centres undefined),inactive,
COc1cc(OC)nc(NC(=O)CCl)n1,14.6 µM (active),

SMILES,Potency,"activity change, negative = growth inhibition"
c1ccc2c(c1)CCc1snnc1-2,inactive,
COc1cc(CCC(=O)Nc2ccncc2Cl)cc(OC)c1OC,inactive,
Nc1cccc(-c2cncc(N3CCN(Cc4ccccn4)CC3)n2)c1,inactive,
COc1ccc(/C=C(\C#N)c2c[nH]c3ccccc23)cc1,1.16 µM (active),
O=C(Nc1ccc2nc(SCC(=O)N3CCc4ccccc43)sc2c1)c1ccccc1F,inactive,
Cc1ccc(C)c2[nH]c(=O)c(CCNC(=O)CC(C)C)cc12,inactive,
O=C(NC(=S)Nc1ncccn1)c1ccccc1Br,inactive,
O=C(NCc1ccccc1Cl)C1CCC(CNc2c(N3CCCCC3)c(=O)c2=O)CC1 (centres undefined),inactive,
COCCNC(=O)c1ccc(Cn2c(SCC(=O)NCC3CCCO3)nc3ccc(Br)cc3c2=O)cc1 (centres undefined),inactive,
CCCN(CCC)S(=O)(=O)c1ccc(C(=O)NNC(=O)c2cc(OC)c(OC)c(OC)c2)cc1,inactive,
FC(F)(F)c1cccc(Nc2ncnc3ccccc23)c1,11.6 µM (active),
Cc1cc(C)cc(NC(=O)NCc2ccccn2)c1,inactive,
Oc1ccc(N=Cc2c(O)ccc3ccccc23)cc1,inactive,
O=C(O)c1ccccc1OCc1ccccc1Cl,inactive,
O=C(CS(=O)(=O)c1cn(Cc2cccc(F)c2)c2ccccc12)N1CCCCC1,inactive,
CCN(CC)S(=O)(=O)c1ccc(N2CCOCC2)c(NC(=O)c2ccc(=O)n(C)n2)c1,inactive,
Cc1noc(C)c1-c1nc(CSc2ccc(Cl)cc2)no1,inactive,
CCCn1c(SCC(N)=O)nnc1C(C)C,inactive,
COc1cc(C=NC2CCCCC2)ccc1O,inactive,
Cc1ccc(-c2nnn(CC(=O)N(Cc3ccco3)C(C(=O)NC(C)(C)C)c3ccncc3)n2)o1 (centres undefined),inactive,
O=C(/C=C/c1ccco1)NC(=S)N1CCCCC1,inactive,
Cc1cccc(-c2nc(SCc3ccc(Br)cc3)n3[nH]c(=O)cc3n2)c1,16.4 µM (active),
CNc1cc(-c2c(C)noc2C)ncn1,13 µM (active),
COc1ccc(Br)cc1/C=N/Nc1ccc(Cl)c(C(=O)O)c1,inactive,
